Measurements as given in the supplement of paper PMC10849652.
Targets with a hit are over-represented here; the source holds about 8,800 in all. About 0.5% of all pairs of compound and target were hits. Unmarked numbers belong to inactive results.

Key:
Assay in all cases: log2 fold change, soluble protein after heating vs DMSO (PISA); higher = thermal stabilisation; K562 lysate, 10 uM; active = over 0.2 and 3.5 SD of the protein, either way, in both replicates (recomputed)
[1] = compound: CCCS(=O)(=O)Nc1ccc(F)c(C(=O)c2c[nH]c3ncc(-c4ccc(Cl)cc4)cc23)c1F [vemurafenib]
Procedure, shortened: (§1)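 Pellets of K562 cells were dounce-homogenised in PBS pH 7.4 with 1 mM MgCl2, and the crude extract was held at 1 mg/mL protein for a 30 min treatment with 10 μM compound. Aliquots were heated for 3 min over 48°C-58°C and pooled before NP-40 was added to 0.5% at 4°C. The supernatant from 21,000xg for 90 min was quantified by TMTpro 16plex LC-MS/MS with channel sums equalised. Values are reported from duplicates as log-two fold change in thermal stability relative to solvent controls.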

[2] = compound: CCCS(=O)(=O)Nc1ccc(F)c(C(=O)c2c[nH]c3ncc(Cl)cc23)c1F
Procedure, shortened: as §1

[3] = compound: CCN(CCCOc1ccc2c(Nc3cc(CC(=O)Nc4cccc(F)c4)[nH]n3)ncnc2c1)CCOP(=O)(O)O [barasertib]
Procedure, shortened: as §1

[4] = compound: CC[C@@H]1C(=O)N(C)c2cnc(Nc3ccc(C(=O)NC4CCN(C)CC4)cc3OC)nc2N1C1CCCC1
Procedure, shortened: as §1

[5] = compound: CC[C@@H]1C(=O)N(C)c2cnc(Nc3ccc(C(=O)N[C@H]4CC[C@H](N5CCN(CC6CC6)CC5)CC4)cc3OC)nc2N1C(C)C [volasertib]
Procedure, shortened: as §1

[6] = compound: CCn1c(C(=O)N(C2CC2)C2CC2)cc2c3c(ncn3C)c(Nc3cc(C)n(C)n3)nc21
Procedure, shortened: as §1

[7] = compound: CCn1cc(-c2ccnc3[nH]c(-c4cccc(CN(C)C)c4)cc23)c(-c2ccc(NC(=O)N(C)C)cc2)n1
Procedure, shortened: as §1

[8] = compound: CN1CCC(CNc2ccc3ncc(-c4cccc(OC(F)(F)F)c4)n3n2)CC1
Procedure, shortened: as §1

[9] = compound: CN1CCN(CCOc2cc(OC3CCOCC3)c3c(Nc4c(Cl)ccc5c4OCO5)ncnc3c2)CC1 [saracatinib]
Procedure, shortened: as §1

[10] = compound: CN1CCN(c2nc(C3=C(c4c[nH]c5ccccc45)C(=O)NC3=O)c3ccccc3n2)CC1 [sotrastaurin]
Procedure, shortened: as §1

[11] = compound: CN1CC[C@H](c2c(O)cc(O)c3c(=O)cc(-c4ccccc4Cl)oc23)[C@H](O)C1 [alvocidib]
Procedure, shortened: as §1

[12] = compound: CN1CCc2c(c3ccccc3n2Cc2ccc(C(=O)NO)cc2)C1 [Tubastatin A]
Procedure, shortened: as §1

[13] = compound: CNC(=O)C1=CC=CC=C1NC2=NC(=NC=C2Cl)NC3=C(C=C(C=C3)N4CCOCC4)OC
Procedure, shortened: as §1

[14] = compound: CNC(=O)c1ccc(Nc2ncc(C(F)(F)F)c(NCc3nccnc3N(C)S(C)(=O)=O)n2)cc1 [defactinib]
Procedure, shortened: as §1

[15] = compound: CNc1nc(-c2ccc3c(N)n[nH]c3c2)cc(N2C[C@@H](C(=O)NC3CCCCC3)CC[C@H]2C)n1
Procedure, shortened: as §1

[16] = compound: COC(=O)N[C@@H](C)CNc1nccc(-c2cn(C(C)C)nc2-c2cc(Cl)cc(NS(C)(=O)=O)c2F)n1 [encorafenib]
Procedure, shortened: as §1

[17] = compound: COC(=O)[C@H](CCSC)NC(=O)C1=C(C=C(C=C1)NC[C@H](CS)N)C2=CC=CC=C2
Procedure, shortened: as §1

[18] = compound: COc1cc(Nc2ncc3c(n2)-c2ccc(Cl)cc2C(c2c(F)cccc2OC)=NC3)ccc1C(=O)O [alisertib]
Procedure, shortened: as §1

[19] = compound: COc1cc2nc(-c3cc(F)ccc3O)nc(N[C@@H]3CNC[C@H]3C(C)(C)O)c2cc1OC
Procedure, shortened: as §1

[20] = compound: COc1cc2ncnc(Nc3ccc(F)c(Cl)c3)c2cc1OCCCN1CCOCC1 [gefitinib]
Procedure, shortened: as §1

UniProt Q8IZV5, sequence (Q8IZV5 whole entry, looked up): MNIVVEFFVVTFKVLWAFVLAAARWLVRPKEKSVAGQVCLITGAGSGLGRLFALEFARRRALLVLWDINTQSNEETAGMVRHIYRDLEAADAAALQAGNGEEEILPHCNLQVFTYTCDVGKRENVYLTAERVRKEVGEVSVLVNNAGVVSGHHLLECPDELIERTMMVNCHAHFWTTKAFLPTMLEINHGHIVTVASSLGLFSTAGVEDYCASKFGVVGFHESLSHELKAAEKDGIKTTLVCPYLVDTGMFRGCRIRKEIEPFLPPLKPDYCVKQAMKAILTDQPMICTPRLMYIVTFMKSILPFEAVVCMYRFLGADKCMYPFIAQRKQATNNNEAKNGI
UniProt P11233, sequence (P11233 whole entry, looked up): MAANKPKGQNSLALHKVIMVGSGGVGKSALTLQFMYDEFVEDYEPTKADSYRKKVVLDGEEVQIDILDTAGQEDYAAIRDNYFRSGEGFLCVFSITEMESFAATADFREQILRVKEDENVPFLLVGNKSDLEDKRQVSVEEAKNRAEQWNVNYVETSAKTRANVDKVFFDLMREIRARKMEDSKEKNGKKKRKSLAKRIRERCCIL
UniProt Q9NW64, sequence (Q9NW64 whole entry, looked up): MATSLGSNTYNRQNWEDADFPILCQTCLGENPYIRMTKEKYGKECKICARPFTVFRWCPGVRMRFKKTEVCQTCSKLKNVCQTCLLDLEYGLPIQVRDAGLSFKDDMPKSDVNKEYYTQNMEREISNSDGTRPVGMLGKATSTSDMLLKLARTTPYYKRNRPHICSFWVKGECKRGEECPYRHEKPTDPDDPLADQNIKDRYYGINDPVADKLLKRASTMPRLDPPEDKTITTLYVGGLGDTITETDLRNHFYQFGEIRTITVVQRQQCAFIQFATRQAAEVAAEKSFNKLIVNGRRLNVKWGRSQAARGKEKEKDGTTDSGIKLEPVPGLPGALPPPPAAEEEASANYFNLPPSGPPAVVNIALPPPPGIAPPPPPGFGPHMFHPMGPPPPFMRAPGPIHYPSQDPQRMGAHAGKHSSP
UniProt P55735, sequence (P55735 whole entry, looked up): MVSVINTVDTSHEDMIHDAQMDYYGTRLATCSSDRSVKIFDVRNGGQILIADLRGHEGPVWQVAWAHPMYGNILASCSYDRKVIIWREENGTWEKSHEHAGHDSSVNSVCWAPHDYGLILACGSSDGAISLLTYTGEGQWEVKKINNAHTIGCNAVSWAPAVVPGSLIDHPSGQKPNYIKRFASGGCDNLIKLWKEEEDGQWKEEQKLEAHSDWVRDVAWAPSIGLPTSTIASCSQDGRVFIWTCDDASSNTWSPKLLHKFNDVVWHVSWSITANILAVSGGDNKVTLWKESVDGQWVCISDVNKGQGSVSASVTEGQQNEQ
UniProt Q15287, sequence (Q15287 whole entry, looked up): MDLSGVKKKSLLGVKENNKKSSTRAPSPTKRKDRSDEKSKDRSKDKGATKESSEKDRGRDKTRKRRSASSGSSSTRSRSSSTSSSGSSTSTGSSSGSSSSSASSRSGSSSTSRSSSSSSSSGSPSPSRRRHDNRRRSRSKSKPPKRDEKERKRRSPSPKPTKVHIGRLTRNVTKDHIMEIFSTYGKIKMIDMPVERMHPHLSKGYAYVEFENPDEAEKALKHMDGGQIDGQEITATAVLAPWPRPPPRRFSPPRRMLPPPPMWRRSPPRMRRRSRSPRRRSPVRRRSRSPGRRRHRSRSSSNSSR
UniProt P23443, sequence (P23443 whole entry, looked up): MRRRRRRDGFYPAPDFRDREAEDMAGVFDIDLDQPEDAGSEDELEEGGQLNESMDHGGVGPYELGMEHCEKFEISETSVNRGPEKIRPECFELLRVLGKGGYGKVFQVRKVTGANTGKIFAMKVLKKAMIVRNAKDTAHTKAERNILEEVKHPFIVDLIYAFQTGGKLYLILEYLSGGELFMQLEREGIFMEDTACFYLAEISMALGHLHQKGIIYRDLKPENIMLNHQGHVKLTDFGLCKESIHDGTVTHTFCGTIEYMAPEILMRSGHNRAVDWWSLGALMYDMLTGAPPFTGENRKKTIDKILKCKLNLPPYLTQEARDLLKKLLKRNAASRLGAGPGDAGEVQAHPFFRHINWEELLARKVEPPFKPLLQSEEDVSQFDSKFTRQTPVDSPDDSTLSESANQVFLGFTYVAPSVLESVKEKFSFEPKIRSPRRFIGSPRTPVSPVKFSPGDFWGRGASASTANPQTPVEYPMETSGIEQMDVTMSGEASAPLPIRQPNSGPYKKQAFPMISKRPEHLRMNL

| Target | log2 fold change [1] | log2 fold change [2] | log2 fold change [3] | log2 fold change [4] | log2 fold change [5] | log2 fold change [6] | log2 fold change [7] | log2 fold change [8] | log2 fold change [9] | log2 fold change [10] | log2 fold change [11] | log2 fold change [12] | log2 fold change [13] | log2 fold change [14] | log2 fold change [15] | log2 fold change [16] | log2 fold change [17] | log2 fold change [18] | log2 fold change [19] | log2 fold change [20] |
| --- | --- | --- | --- | --- | --- | --- | --- | --- | --- | --- | --- | --- | --- | --- | --- | --- | --- | --- | --- | --- |
| RDH10 (UniProt Q8IZV5) | 0.054 | 0.032 | 0.027 | -0.011 | 0.035 | -0.072 | -0.067 | 0.062 | -0.035 | -0.006 | -0.013 | 0.015 | 0.069 | 0.009 | -0.013 | -0.001 | 0.346 (active) | 0.037 | 0.007 | -0.004 |
| RNPS1 (UniProt Q15287) | -0.03 | 0.001 | -0.008 | -0.175 | 0.043 | -0.022 | 0.02 | 0.077 | -0.04 | -0.003 | -0.043 | 0.102 | 0.02 | -0.009 | 0.029 | 0.069 | 0.01 | 0.02 | 0.01 | 0.006 |
| RPS6KB1 (UniProt P23443) | -0.052 | -0.001 | 0.068 | -0.109 | -0.041 | 0.078 | -0.155 | 0.185 | -0.022 | 0.074 | -0.021 | -0.184 | 0.115 | 0.094 | -0.013 | -0.039 | 0.218 | -0.02 | 0.166 | 0.062 |
| RALA (UniProt P11233) | 0.033 | 0.004 | -0.001 | 0.029 | 0.014 | -0.023 | -0.289 (active) | 0.169 | -0.021 | -0.027 | -0.164 | 0.044 | 0.016 | -0.057 | 0.056 | 0.03 | -0.102 | 0.009 | 0.01 | 0.023 |
| SEC13 isoform 3 (UniProt P55735) | -0.001 | -0.004 | -0.031 | -0.013 | 0.007 | 0.003 | 0.507 (active) | -0.042 | -0.027 | -0.015 | 0.107 | 0.029 | -0.024 | -0.06 | -0.064 | 0.002 | -0.039 | 0.02 | -0.004 | 0.03 |
| RAB3IL1 (UniProt E9PK89) | -0.154 | 0.031 | -0.001 | -0.079 | 0.031 | -0.054 | 0.026 | -0.047 | -0.043 | -0.013 | -0.008 | -0.025 | 0.023 | 0.123 | 0.005 | 0.047 | 0.024 | 0.032 | -0.07 | 0 |
| RBM22 (UniProt Q9NW64) | -0.014 | -0.007 | 0.022 | 0.078 | -0.004 | -0.004 | 0.058 | 0.025 | 0.01 | -0.08 | 0.022 | 0.019 | 0.009 | 0.001 | 0.179 | 0.05 | -0.11 | 0.002 | 0.026 | 0.031 |
| RPL36AL (UniProt Q969Q0) | -0.039 | 0.012 | -0.009 | -0.04 | -0.013 | 0.076 | -0.076 | -0.004 | -0.091 | -0.032 | 0.055 | -0.056 | 0.023 | 0.026 | -0.243 (active) | 0.03 | -0.08 | -0.057 | -0.029 | -0.07 |
